Measurements reported in PubChem BioAssay (EPA / NIEHS).
Some structures have more than one record in an assay (separate samples or runs), and their calls can disagree. Active and inactive are the calls of the source. The calls were made as follows: active = hit-call score of the fitted dose curve at least 0.9, where 1 is the maximum; inactive = score below 0.9.

Read-out: Thrombomodulin, THBD (gene 7056)
Experiment: BSK_3C_Thrombomodulin: BioMAP Diversity Plus: 3C Assay for Thrombomodulin Biomarker Activity (AID 2283029)
Conditions: primary human endothelial cells (HUVEC); actives raise or lower the signal
Method: BSK_3C is a cell-based, multiplexed-readout assay that uses umbilical vein endothelium, a human vascular primary cell, with measurements taken at 24 hours after chemical dosing in a 96-well plate.BSK_3C_Thrombomodulin is an assay component measured in the BSK_3C assay. It measures Thrombomodulin antibody related to regulation of gene expression using ELISA technology.Data from the assay component BSK_3C_Thrombomodulin was analyzed into 1 assay endpoint. This assay endpoint, BSK_3C_Thrombomodulin, was analyzed with bidirectional fitting relative to DMSO as the negative control and baseline of activity. Using a type of binding reporter, gain or loss-of-signal activity can be used to understand changes in the signaling as they relate to the gene THBD. Furthermore, this assay endpoint can be referred to as a primary readout, because this assay has produced multiple assay endpoints where this one serves a signaling function. To generalize the intended target to other relatable targets, this assay endpoint is annotated to the gpcr intended target family, where the subfamily is rhodopsin-like receptor.
The levels of cell surface (or secreted, indicated by the prefix "s") biomarker endpoints were measured by ELISA. Overt cytotoxicity to cells in confluent adherent cultures (all systems other than the BT system) was assessed by measuring total protein levels using sulforhodamine B (SRB) staining in parallel cultures at the time of biomarker measurements, indicated as SRB endpoints. For proliferation assays for adherent cell types, individual cell types are cultured at sub-confluence and relative cell numbers quantified by SRB staining at time points optimized for each system (48 h: 3C and CASM3C systems; 72 h: BT and HDF3CGF systems; 96 h: SAg system). SRB was performed by staining cells with 0.1% SRB after fixation with 10% TCA and reading wells at 560 nm.Viability and proliferation of PBMC (T cells) was quantified by Alamar Blue reduction for the SAg and BT systems. For PBMC viability (referred to as PBMC Cytotoxicity within the assay endpoint names), cells were plated (75,000/well in a 96-well plate) and then chemical samples added for 1 h before addition of activators, SEB and TSST-1 (20 ng/mL final concentration each). Cells were incubated for 90 h. Then, Alamar Blue (20 uL/well) (Invitrogen, Cat DAL1100) was added for 6 h, and the plates were read with a fluorescence microplate reader at 546/580 nm (excitation/emission). For PBMC proliferation, cells were plated and activated as above but incubated for only 16 h prior to addition of Alamar Blue. Plates were read after 6 h.

SMILES	outcome	AC50
O=S(=O)(c1ccc(Cl)cc1)c1ccc(Cl)cc1	inactive	–
ClCC(Cl)CCl	inactive	–
CCOP(=S)(OCC)SCCS(=O)(=O)CC	inactive	–
C=C(C)C(=O)[O][Sn]([CH2]CCC)([CH2]CCC)[CH2]CCC	–	1.16 µM (active)
COP(=S)(OC)Oc1ccc(Sc2ccc(OP(=S)(OC)OC)cc2)cc1	inactive	–
O=C(O)C(F)(F)C(F)(F)C(F)(F)C(F)(F)C(F)(F)C(F)(F)C(F)(F)C(F)(F)C(F)(F)C(F)(F)F	inactive	5.29 µM (active)
COc1cc(-c2ccc(N)c(OC)c2)ccc1N	inactive	–
CC(=O)OC(c1ccccc1)C(Cl)(Cl)Cl (stereo not given)	inactive	–
CC(C)(OO)c1ccccc1	inactive	–
O=C(OC1CCCCC1)c1ccccc1C(=O)OC1CCCCC1	inactive	–
CN(C)N=O	inactive	–
COc1cc(OC)nc(NC(=O)NS(=O)(=O)c2ncccc2C(=O)N(C)C)n1	inactive	–
CC(C)(C)c1cc(O)ccc1O	–	33.5 µM (active)
Oc1cccc2cccnc12	inactive	–
O=c1[nH]c(=O)[nH]c(=O)[nH]1	inactive	–
NC(=O)O	inactive	–
Oc1ccc(-c2ccccc2)cc1	inactive	–
CCOP(=S)(OCC)Oc1ccc(S(C)=O)cc1 (stereo not given)	inactive	–
COC(=O)c1sccc1S(=O)(=O)NC(=O)Nc1nc(C)nc(OC)n1	inactive	–
O=[N+]([O-])c1ccc(O)c([N+](=O)[O-])c1	inactive	–

SMILES	outcome	AC50
C[C@]12CCC(=O)C[C@@H]1CC[C@@H]1[C@@H]2CC[C@]2(C)[C@@H](O)CC[C@@H]12	inactive	–
BrCCBr	inactive	–
CC(C)CCCCCCOC(=O)c1ccccc1C(=O)OCCCCCCC(C)C	inactive	–
CC12CC1(C)C(=O)N(c1cc(Cl)cc(Cl)c1)C2=O (stereo not given)	inactive	–
O=C1C2(Cl)C3(Cl)C4(Cl)C(Cl)(Cl)C5(Cl)C3(Cl)C1(Cl)C5(Cl)C24Cl (stereo not given)	inactive	–
ClC1(Cl)C2(Cl)C3(Cl)C4(Cl)C(Cl)(Cl)C5(Cl)C3(Cl)C1(Cl)C5(Cl)C24Cl (stereo not given)	inactive	–
O=[N+]([O-])c1ccc2c3c(cccc13)CC2	inactive	–
O=C(O)C(Cl)(Cl)Cl	inactive	–
CCCCCCCCc1ccc(O)cc1	–	34.3 µM (active)
ClC(Cl)=C(Cl)C(Cl)=C(Cl)Cl	inactive	–
O=C(Nc1ccc2[nH]ccc2c1)c1cc2cc(F)ccc2n1Cc1cccc(F)c1	inactive	–
CC(C)(c1ccccc1)c1ccc(O)c(C(C)(C)c2ccccc2)c1	inactive	–
CCOP(=S)(OCC)SCSP(=S)(OCC)OCC	inactive	–
O=C(O)CCC(F)(C(F)(F)F)C(F)(F)F	inactive	–
C(=NC1CCCCC1)=NC1CCCCC1	inactive	–
CCSC(C)CC1CC(=O)C(C(CC)=NOC/C=C/Cl)=C(O)C1 (stereo not given)	inactive	–
C=CC(=O)OCCCCCC(C)C	inactive	–
Nc1cccc2ccccc12	inactive	–
OCc1ccco1	inactive	–
